Bioassay records as filed in PubChem.
Mtb UGM inh = Mtb UDP-galactopyranose mutase inhibition. P9WIQ1. purified UGM, fluorescence polarization probe displacement. inhibition, % at 10 µM. actives 0.06% (n = 320,000); in the data active = inhibition above about 10%, passing the limit was not always enough
Target sequence (P9WIQ1 whole entry, looked up): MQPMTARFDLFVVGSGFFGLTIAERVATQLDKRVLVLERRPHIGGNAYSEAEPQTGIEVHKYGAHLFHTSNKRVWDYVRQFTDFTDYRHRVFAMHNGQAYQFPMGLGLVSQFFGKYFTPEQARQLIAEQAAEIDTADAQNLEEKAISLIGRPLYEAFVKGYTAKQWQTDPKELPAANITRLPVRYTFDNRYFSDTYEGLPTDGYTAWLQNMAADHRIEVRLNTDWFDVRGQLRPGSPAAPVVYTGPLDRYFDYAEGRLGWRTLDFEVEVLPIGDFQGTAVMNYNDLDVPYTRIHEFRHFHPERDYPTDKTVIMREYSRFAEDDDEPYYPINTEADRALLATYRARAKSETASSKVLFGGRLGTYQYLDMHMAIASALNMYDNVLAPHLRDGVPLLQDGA
Mtb betalactam = beta-lactam sensitization of Mtb H37Rv; M. tuberculosis H37Rv growth with meropenem, percent inhibition; inhibition, % at 25 µM; AID 434955; actives 0.27% (n = 330,000); call rule not given here;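 note: growth measured after seven days incubation then overnight dye step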
GDH-TPI inh = counter-screen for M. tuberculosis FBA inhibitors: GDH-TPI coupled enzymes; actives 1.2% (n = 360,000); inhibition, % at 4.8 µM; AID 588335; GDH-TPI coupled enzyme counterscreen, NADH absorbance; in the data active = inhibition above about 30%
Rv3671c inh = inhibits the M. tuberculosis serine protease Rv3671c; inhibition, % at 5.96 µM; actives 0.048% (n = 320,000); AID 2606; P9WHR9; in the data active = inhibition above about 38%;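 note: extracellular domain of Rv3671c used as enzyme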
PriA SSB inh = blocks PriA binding to SSB C-terminal tail; AlphaScreen SSBct-PriA binding, biotinylated peptide; inhibition, % at 33 µM; actives 0.6% (n = 430,000); AID 1272365; in the data active = inhibition mostly above about 37%, no sharp cut-off; inactive = mostly below about 20%
Mtb FBA inh = Mtb fructose-bisphosphate aldolase inhibition; P9WQA3; purified M. tuberculosis FBA, fluorescence read-out; inhibition, % at 1 µM; actives 2.3% (n = 360,000); in the data active = inhibition above about 27%
A number is an active result; – = inactive; ? = inconclusive; · = no result shown; + = active, no number. An excerpt weighted towards active compounds, which were near 3.2% of everything screened.

SMILES | Mtb UGM inh | Mtb betalactam | GDH-TPI inh | Rv3671c inh | PriA SSB inh | Mtb FBA inh
COc1cccc(/C=C2/SC(=O)N(C)C2=O)c1OCc1ccc(C(=O)O)cc1 | – | – | – | – | – | –
Cc1cccc(NC(=O)Nc2ccc3c(c2)N(C)C(=O)CS3)n1 | – | – | – | – | 104 | –
Cc1cc(C)c2c(c1)C(=NNS(=O)(=O)c1ccc(Br)cc1)CCC2 | · | · | · | · | – | ·
O=C(NN=C1CCCC1)c1ccccc1[N+](=O)[O-] | – | – | – | – | – | –
CCN(C(=O)c1cc2c(=O)n3ccccc3nc2n1CCCOC)C1CCCCC1 | – | – | – | – | – | 118
Cc1ccc(-n2c(N)c(S(=O)(=O)c3ccccc3)c3nc4ccccc4nc32)cc1 | – | – | – | – | – | 33
COc1ccc(C2CC(c3cccs3)=NN2c2ccc(C=O)cc2)cc1 (centres undefined) | – | – | · | – | – | ·
Cc1cc(NC(=O)COC(=O)c2ccccc2NCCO)no1 | – | – | – | – | – | 127.5
CCOc1ccc(NC(=O)Cn2cnc3c(sc4cccc(F)c43)c2=O)cc1 | · | · | · | · | – | ·
COC(=O)c1ccc(OC)c(NC(=O)C2CC(=O)Nc3nc4ccccc4n32)c1 (centres undefined) | · | · | · | · | – | ·
CN(C)C(CNC(=O)Cc1ccc(Cl)cc1)c1ccc(F)cc1 (centres undefined) | · | · | · | · | – | ·
CCOC(=O)C(C)N1N=C(/C=C/c2ccc(C)cc2)CCC1=O (centres undefined) | – | – | 39 | – | – | –
O=c1oc2cc(O)ccc2c2ccccc12 | – | – | – | – | – | –
COc1ccc(-c2nn(CCC(=O)O)cc2/C=C2\SC(=N)NC2=O)cc1 | · | · | · | · | – | ·
Cc1cc(/C=C2\NC(=O)NC2=O)c(C)n1-c1ccc(N2CCOCC2)cc1 | – | – | – | – | – | –
O=C(Nc1nnc(C2CCCO2)s1)c1ccccn1 (centres undefined) | · | · | · | · | 110 | ·
CCOC(=O)c1ccc(-c2ccc(/C=N/NC(=O)CN(c3ccccc3Br)S(C)(=O)=O)o2)cc1 | – | – | 32 | – | · | –
Cc1ccc2nc(-c3ccc(NC(=O)c4ccco4)cc3)[nH]c2c1 | – | ? | 54 | – | – | –
Cc1ccc2cc(CCNC(=S)NCCn3ccc4ccccc43)c(=O)[nH]c2c1 | · | · | · | · | 46 | ·
CCN(CC)c1cc(C)nc(Nc2ccc(NC(=O)c3ccccc3Br)cc2)n1 | · | · | · | · | – | ·
O=c1[nH]c(NN=Cc2ccccc2)nc2ccccc12 | · | · | · | · | – | ·
Cc1csc(NC(=O)c2cc(C)oc2C)n1 | – | – | – | – | – | –
COc1cc(NC(=O)NCC(c2ccc3c(c2)CCCN3C)N2CCCC2)cc(OC)c1 (centres undefined) | · | · | · | · | 40 | ·
Cn1c(-c2ccc(Cl)cc2)cnc1N | – | – | – | – | 54 | –
COc1ccc2c(c1)c(=O)oc1cc(O)ccc12 | – | – | – | – | – | –
SMILES | Mtb UGM inh | Mtb betalactam | GDH-TPI inh | Rv3671c inh | PriA SSB inh | Mtb FBA inh
O=C(COc1ccc2c3c(c(=O)oc2c1)CCC3)N1CCCCC1 | – | – | – | – | – | –
O=C(Cn1nc(-c2ccco2)ccc1=O)Nc1ccccc1-c1cn2ccccc2n1 | · | · | · | · | – | ·
Cc1nc(N(C)C)c2sc(=S)n(C)c2n1 | – | – | 31 | – | – | –
O=C(Oc1ccc2c3c(c(=O)oc2c1)CCCC3)c1ccco1 | – | – | – | – | – | 99
CCCN1CCCc2ccc(N)cc21 | · | · | · | · | 130 | ·
CC1CC(=Cc2ccc(N)cc2)C(=O)O1 (centres undefined) | · | · | 35 | · | – | –
CN(C)CCCn1c(N)c(C#N)c2nc3ccccc3nc21 | – | – | – | – | – | 146
O=C(Nc1nnc(C2CCCCC2)s1)c1cccs1 | – | – | – | – | – | –
CC(C)CC1NC(C(=O)O)Cc2c1[nH]c1ccccc21 (centres undefined) | – | – | – | – | – | –
CCCCCCCCN=Cc1c(O)[nH]c(=O)[nH]c1=O | – | – | – | – | – | –
COc1c2ccoc2nc2c(OC)c(O)ccc12 | – | – | – | – | – | –
COc1ccc(OC)c(S(=O)(=O)NCCn2ccnc2-c2ncccn2)c1 | · | · | · | · | 91 | ·
COc1ccc2c(Cn3cnc4cc([N+](=O)[O-])ccc4c3=O)cc(=O)oc2c1 | – | – | 31.2 | – | – | –
COc1ccc2nc(N(CCCn3ccnc3)C(=O)/C=C/c3cccs3)sc2c1 | · | · | · | · | 53 | ·
COc1cc(/C=N/NC(=S)NCCN2CCOCC2)cc(OC)c1O | – | – | 49 | – | · | –
O=C(c1ccccn1)N1CCS[C@H](c2ccccc2Cl)CC1 | · | · | · | · | – | ·
CCCc1cc(C(=O)Cc2nc3ccccc3s2)c(O)cc1O | – | – | 38 | – | – | –
CCN(CC)S(=O)(=O)c1ccc(OC)c(NC(=O)/C=C/c2ccco2)c1 | – | – | 35.0 | – | – | –
CC(=O)Oc1ccc2c(C)cc(=O)oc2c1 | – | – | – | – | – | +
COCCNc1nnc(SC(C)C(=O)Nc2c(C)n(C)n(-c3ccccc3)c2=O)s1 (centres undefined) | – | – | – | – | – | –
N#C/C(=C/c1ccc(-c2ccc(Cl)cc2[N+](=O)[O-])o1)C(=O)Nc1ccccc1I | · | · | · | · | – | ·
Clc1ccccc1-c1nnc(SCc2cccnc2)o1 | · | · | · | · | – | ·
CN(C(=O)c1ccc(Cl)cc1)C1CCS(=O)(=O)C1 (centres undefined) | – | – | – | – | – | –
O=C(c1cccc(NS(=O)(=O)c2cccc([N+](=O)[O-])c2)c1)N1CCOCC1 | – | – | – | – | – | 156
C=CCn1c(=O)c2c(nc(Br)n2C)n(C)c1=O | · | · | · | · | – | ·
SMILES | Mtb UGM inh | Mtb betalactam | GDH-TPI inh | Rv3671c inh | PriA SSB inh | Mtb FBA inh
N#C/C(=C\c1ccc(O)c(O)c1)C(=O)c1ccc(O)c(O)c1 | – | – | 46.1 | – | – | –
CSC(=S)NN=C(C)c1cccc(C)n1 | · | · | – | · | 55 | –
CCC(COC)Oc1cc(NCc2ccccc2)c2ncn(C(C)C)c2c1 (centres undefined) | – | – | – | – | 63 | –
COc1ccc(C)c2sc(NCc3ccco3)nc12 | · | · | · | · | – | ·
S=C(Nc1cccc2ccccc12)N1CCN(c2ncccn2)CC1 | – | – | – | – | – | –
Oc1ccc(C=NC2CCCCC2)cc1 | – | – | 37 | – | – | –
O=C1c2ccccc2C(=O)N1CCCCN(C(=O)c1ccc([N+](=O)[O-])o1)c1ccc(Cl)cc1 | · | · | · | · | 40 | ·
O=C(CCn1nc(-c2ccc(F)cc2)ccc1=O)N1CCN(c2ccccn2)CC1 | · | · | · | · | – | ·
COc1cccc(C(=O)Oc2c(Sc3ccc(Cl)cc3)c(C)nn2-c2ccccc2)c1OC | · | · | · | · | – | ·
O=C(COc1ccccc1)Nc1nc2c(s1)-c1cccc3cccc-2c13 | · | · | · | · | 42 | ·
COc1cccc(NS(=O)(=O)c2cccc(Cl)c2)c1 | · | · | · | · | – | ·
O=C(COc1ccc([N+](=O)[O-])cc1)Nc1nnc(-c2cccnc2)s1 | – | – | 35 | – | – | –
COC(=O)Nc1ccc(OC)c(N2CCCCC2=O)c1 | · | · | · | · | – | ·
